# A selection: hits, their analogues and other compounds. The true share with any hit is near 3.5%.
# Pf apPOL block: Pf-apPOL DNA polymerase inhibition | Recombinant Pf-apPOL, molecular beacon fluorescence, 1.5 h | inhibition, % at 10 µM | 210,000 compounds, 0.25% hits
# mHTT-CaM PPI inh: inhibitors of human mutant huntingtin-calmodulin interaction; AlphaScreen His-mHTT/GST-CaM binding, luminescence; inhibition, % at 15 µM; 190,000 compounds, 3.6% hits;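 further: 0% = both proteins with DMSO and 100% = one protein alone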
# Target sequence (P42858 whole entry, looked up, stated change not applied): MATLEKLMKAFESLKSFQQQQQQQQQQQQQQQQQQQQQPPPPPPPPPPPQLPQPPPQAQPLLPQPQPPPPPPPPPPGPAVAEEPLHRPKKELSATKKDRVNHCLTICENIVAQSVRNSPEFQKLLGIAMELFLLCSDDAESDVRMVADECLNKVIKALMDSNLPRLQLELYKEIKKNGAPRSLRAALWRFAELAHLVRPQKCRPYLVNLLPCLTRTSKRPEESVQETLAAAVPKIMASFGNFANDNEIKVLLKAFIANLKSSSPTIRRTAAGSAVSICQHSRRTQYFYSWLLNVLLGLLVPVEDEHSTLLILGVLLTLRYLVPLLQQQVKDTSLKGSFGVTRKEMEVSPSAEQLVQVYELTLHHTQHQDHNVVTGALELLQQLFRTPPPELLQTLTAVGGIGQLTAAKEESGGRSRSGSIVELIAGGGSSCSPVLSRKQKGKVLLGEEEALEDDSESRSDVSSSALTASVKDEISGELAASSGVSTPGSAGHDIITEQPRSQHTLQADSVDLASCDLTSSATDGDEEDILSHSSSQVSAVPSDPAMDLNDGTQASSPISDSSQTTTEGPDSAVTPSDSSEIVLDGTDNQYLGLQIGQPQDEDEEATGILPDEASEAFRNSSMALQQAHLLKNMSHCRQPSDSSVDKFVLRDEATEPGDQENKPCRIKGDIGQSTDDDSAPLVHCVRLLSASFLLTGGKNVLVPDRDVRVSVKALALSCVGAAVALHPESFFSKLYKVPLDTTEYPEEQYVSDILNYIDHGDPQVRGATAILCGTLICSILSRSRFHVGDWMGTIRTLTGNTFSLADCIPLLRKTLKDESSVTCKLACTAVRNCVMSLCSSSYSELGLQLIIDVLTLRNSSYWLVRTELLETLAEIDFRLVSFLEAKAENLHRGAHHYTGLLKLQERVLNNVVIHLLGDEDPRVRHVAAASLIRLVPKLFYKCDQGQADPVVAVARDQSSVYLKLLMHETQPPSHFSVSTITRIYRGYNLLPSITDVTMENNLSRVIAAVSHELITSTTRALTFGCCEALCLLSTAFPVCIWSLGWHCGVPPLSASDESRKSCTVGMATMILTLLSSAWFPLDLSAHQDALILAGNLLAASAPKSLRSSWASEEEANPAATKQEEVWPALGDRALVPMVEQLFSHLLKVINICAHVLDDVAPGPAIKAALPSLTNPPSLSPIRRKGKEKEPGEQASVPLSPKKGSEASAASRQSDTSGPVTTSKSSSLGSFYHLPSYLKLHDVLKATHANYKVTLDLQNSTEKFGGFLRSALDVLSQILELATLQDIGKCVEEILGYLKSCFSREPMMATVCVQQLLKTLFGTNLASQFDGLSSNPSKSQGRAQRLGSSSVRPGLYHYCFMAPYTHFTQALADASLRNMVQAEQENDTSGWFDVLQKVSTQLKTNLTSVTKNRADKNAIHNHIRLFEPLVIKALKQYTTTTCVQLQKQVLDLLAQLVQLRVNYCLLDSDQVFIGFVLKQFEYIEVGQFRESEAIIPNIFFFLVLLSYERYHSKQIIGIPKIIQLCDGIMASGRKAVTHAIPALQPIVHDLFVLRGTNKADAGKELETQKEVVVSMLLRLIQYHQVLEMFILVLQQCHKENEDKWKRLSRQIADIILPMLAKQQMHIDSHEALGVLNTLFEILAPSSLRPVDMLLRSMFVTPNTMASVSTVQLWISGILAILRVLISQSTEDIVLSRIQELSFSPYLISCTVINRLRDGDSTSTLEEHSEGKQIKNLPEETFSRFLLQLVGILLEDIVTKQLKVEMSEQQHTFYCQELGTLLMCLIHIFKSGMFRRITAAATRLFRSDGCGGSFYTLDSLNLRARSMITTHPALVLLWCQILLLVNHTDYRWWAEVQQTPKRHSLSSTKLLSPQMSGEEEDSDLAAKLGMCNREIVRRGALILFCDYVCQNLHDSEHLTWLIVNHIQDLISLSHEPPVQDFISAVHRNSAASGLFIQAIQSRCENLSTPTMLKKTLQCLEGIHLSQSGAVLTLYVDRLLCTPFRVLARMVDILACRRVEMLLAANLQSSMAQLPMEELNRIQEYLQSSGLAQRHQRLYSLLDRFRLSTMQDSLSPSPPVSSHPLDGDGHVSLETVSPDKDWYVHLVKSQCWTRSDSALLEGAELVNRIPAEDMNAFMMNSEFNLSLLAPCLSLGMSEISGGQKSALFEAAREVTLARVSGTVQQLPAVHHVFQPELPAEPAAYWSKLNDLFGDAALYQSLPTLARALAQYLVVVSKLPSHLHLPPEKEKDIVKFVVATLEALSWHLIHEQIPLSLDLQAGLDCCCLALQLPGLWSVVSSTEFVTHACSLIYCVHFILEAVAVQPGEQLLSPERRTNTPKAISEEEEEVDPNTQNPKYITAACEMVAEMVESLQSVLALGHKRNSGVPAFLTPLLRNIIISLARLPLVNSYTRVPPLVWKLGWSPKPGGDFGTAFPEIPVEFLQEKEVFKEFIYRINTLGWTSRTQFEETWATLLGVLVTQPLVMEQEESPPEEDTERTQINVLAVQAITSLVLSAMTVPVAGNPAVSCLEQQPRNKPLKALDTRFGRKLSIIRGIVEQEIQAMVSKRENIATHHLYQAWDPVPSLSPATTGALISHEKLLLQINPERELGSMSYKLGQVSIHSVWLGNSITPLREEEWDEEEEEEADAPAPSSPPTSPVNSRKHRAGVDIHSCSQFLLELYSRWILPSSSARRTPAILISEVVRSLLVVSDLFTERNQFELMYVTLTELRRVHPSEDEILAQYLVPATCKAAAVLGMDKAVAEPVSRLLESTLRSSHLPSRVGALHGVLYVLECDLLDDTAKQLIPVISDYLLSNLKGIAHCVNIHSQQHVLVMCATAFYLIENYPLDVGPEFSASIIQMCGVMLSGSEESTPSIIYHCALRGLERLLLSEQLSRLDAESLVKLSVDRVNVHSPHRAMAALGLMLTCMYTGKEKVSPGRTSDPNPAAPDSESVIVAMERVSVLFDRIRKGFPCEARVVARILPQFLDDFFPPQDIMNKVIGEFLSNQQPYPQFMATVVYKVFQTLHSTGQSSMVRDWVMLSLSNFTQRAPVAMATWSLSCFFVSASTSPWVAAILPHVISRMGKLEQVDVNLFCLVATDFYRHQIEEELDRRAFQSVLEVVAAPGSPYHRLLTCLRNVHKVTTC
# * = called active by the depositor; x = no result shown. No stated cut-off is given here; in the data, active means inhibition above about 50%; inactive means the rest.
SMILES,Pf apPOL block,mHTT-CaM PPI inh
CCc1ccccc1NC(=O)Cn1ncnc1Sc1nc2c(c(=O)n(C)c(=O)n2C)n1C,-6,-2
C=CCc1cccc(C=Nc2ccc(Br)cc2)c1O,-3,1
CCN1CCN(CC(O)COC2CCCC2C)CC1 (centres undefined),-8,-7
CSc1cccc(NC(=O)N2CCC3(CC2)Nc2ccccc2-n2cccc23)c1,-5,84*
NC(=O)c1cc(-c2ccc(O)cc2)nc2ccccc12,-4,3
CCCn1c(=O)c(C(=O)NCc2ccccc2Cl)c(O)c2ccccc21,-4,4
COc1ccc(OCC(=O)Nc2cccc(-c3nc4ncccc4o3)c2)cc1,5,3
COc1ccc(Cl)cc1NC(=O)CN1C(=O)CC(C)Sc2ccccc21 (centres undefined),-4,0
COc1ccccc1C1C2=C(CCCC2=O)Nc2nc(-c3cccc(C)c3)nn21 (centres undefined),-2,6
COc1ccc(N2C(=O)C3CCCN3C2c2cccc(C)c2)cc1Cl (centres undefined),-5,1
Cc1ccccc1Cn1c(=O)c(CCC(=O)NCc2cccs2)nc2ccccc21,-6,-1
COc1ccc(C2=N/C(=C\c3cccc([N+](=O)[O-])c3)C(=O)O2)cc1OC,1,-1
O=C(Cc1c[nH]c2ncccc12)NCc1ccc(C(F)(F)F)cc1,86*,-10
CCOc1ccc(NC(=O)CSc2nnc(-c3ccco3)c(-c3ccco3)n2)cc1,-3,82*
COc1cc([N+](=O)[O-])cc2c1NC(c1ccc(Cl)cc1)C1CC=CC21 (centres undefined),9,38
O=C(Nc1cnc2ccccc2c1)c1cc([N+](=O)[O-])ccc1Cl,3,15
Oc1ccc2ccccc2c1Sc1c(O)ccc2ccccc12,x,59*
CCc1nc(C2CCN(C(=O)c3sccc3C)CC2)n[nH]1,-6,-2
CCOc1ccc(/C=C2\Sc3ccccc3C2=O)cc1,2,1
Cc1ccc(C)c(-c2noc(-c3c(O)c4ccccc4[nH]c3=O)n2)c1,-12,-7
CC(C)(C)N1COc2ccc3c4c(oc3c2C1)C(=O)c1ccccc1C4=O,31,33
COc1ccc([C@H]2C[C@H](O)[C@@H](n3cc(COC(=O)c4ccccc4)nn3)CN2CC2CCCCC2)cc1,-2,69*
CCCc1noc(-c2cccnc2N2CCCN(C(=O)CCc3ccccc3)CC2)n1,-5,-24
COc1ccc(-c2c(C#N)c(N)nc(OC)c2C#N)cc1OC,-5,2
Cc1ccccc1C1CCCN1C(=O)c1ccco1 (centres undefined),-2,7
SMILES,Pf apPOL block,mHTT-CaM PPI inh
COCOCCn1cc(CN2CCS(=O)(=O)N(Cc3ccc(-c4ccc(F)nc4)cc3)C(CC(C)C)C2=O)nn1 (centres undefined),6,50*
O=c1/c(=C/c2ccccc2O)sc2n1CN(c1ccc(Cl)cc1)CN=2,51*,13
COc1cc(CN2CCN(c3cccc(C)c3C)CC2)cc(OC)c1OC,0,-5
Cc1cccc(CNC(=O)c2nn(C)c3c2CN(C(=O)c2ccc(F)cc2)CC3)c1,-5,51*
COCCN=C1Nc2ccccc2NC12CCCN(C(=O)Cc1cccc(C)c1)C2 (centres undefined),-4,52*
COc1cccc(C(=O)N2CCc3c(c(C(=O)NCc4ccc5c(c4)OCO5)nn3C)C2)c1,-2,51*
COc1cccc(CC(=O)NCC#CCN2CCc3ccccc3C2)c1,-1,-2
Cc1nc(-c2cccnc2)nc2c1CCC(=O)N2CCN1CCCC1,58*,23
CCOc1cccc(N2CCN(C(=O)c3ccccc3Cl)C(C)C2=O)c1 (centres undefined),-3,0
CCOc1c(O)ccc(C2Oc3ccccc3C3CC(c4cccs4)=NN32)c1[N+](=O)[O-] (centres undefined),-7,54*
O=C(NC1CCCCC1)N1CCC(n2c(-c3ccoc3)nc3cccnc32)C1 (centres undefined),1,15
CCc1ccccc1NC(=O)N1CCCC1c1nc(-c2cccc(OC)c2)no1 (centres undefined),1,-1
O=C(Nc1ccccc1O)c1cc2ccccc2oc1=O,-1,8
CCCCc1ccc(C2C(C#N)=C(N)SC(N)=C2C#N)s1,-1,55*
COc1ccc(CC(=O)Nc2nnc(C3CC(=O)N(c4ccc(OC)cc4)C3)o2)cc1 (centres undefined),-4,15
C1CCN(C2CCN(C3CCCC3)CC2)CC1,-1,1
Cc1ccnc(Nc2nc(-c3ccccn3)cs2)c1,-1,100*
CNc1nc(C)c([N+](=O)[O-])c(Nc2ccc(OC)cc2)n1,-4,6
CCOc1ccccc1NC(=O)c1ccc2c(c1)N(C)C(C)CO2 (centres undefined),9,27
O=C1NC(=Nc2ccccc2)S/C1=C\c1ccc(-c2ccccc2[N+](=O)[O-])o1,-12,44
O=C(c1cccc(F)c1)N1CCN(Cc2noc3ccccc23)CC1,2,-10
Cc1cccc(CC(=O)Nc2c3c(nn2-c2ccc(F)cc2)CS(=O)C3)c1 (centres undefined),-11,-5
N=c1c(C(=O)NCc2ccco2)cc2c(=O)n3ccccc3nc2n1Cc1cccnc1,-3,14
c1ccc(CN2CCc3nc(N4CCCC4)ncc3C2)cc1,6,48
O=C(NCCc1ccccc1)[C@@H]1CC=C[C@@H]2CCN(Cc3ccc(Cl)c(Cl)c3)C(=O)[C@@H]21,-9,100*
SMILES,Pf apPOL block,mHTT-CaM PPI inh
COc1cccc(C=Nc2cc(C)cc(C)c2O)c1O,-4,50*
COc1ccc(C(=O)NC(Nc2ccc(C)cc2C)C(Cl)(Cl)Cl)cc1 (centres undefined),3,8
CCC/C=C/c1ccc(CN2C(C(C)C)C(=O)N(Cc3cn(Cc4ccco4)nn3)CCS2(=O)=O)cc1 (centres undefined),-1,57*
Oc1ccc(N=Nc2ccccc2)c(O)c1,36,x
CCN1c2cc(C)ccc2-n2cccc2C12CCN(C(=O)c1ccc(F)cc1)CC2,1,85*
CC1=CC(=NC(=O)c2ccc([N+](=O)[O-])cc2)C=C(C)C1=O,0,4
O=C(Cc1cccc(F)c1)Nc1nnc(C2CC(=O)N(c3ccc(F)cc3)C2)o1 (centres undefined),-3,74*
Cc1ccccc1C(=O)N1CCN(c2ccccc2F)CC1,-5,-4
Cc1oc2cc(OC(=O)C(C)(C)C)ccc2c(=O)c1-c1nc2ccccc2n1C,1,-2
CC1C(=O)N(c2cccc(F)c2)CCN1C(=O)C1CCC1 (centres undefined),-3,-4
Cc1ccc(C2=NC(C(C)C)NC(c3ccccc3O)C2)cc1 (centres undefined),2,20
Cc1ccc(CNC(=O)N2CCC(n3c(-c4ccco4)nc4cccnc43)C2)cc1 (centres undefined),-2,37
O=c1c(-[n+]2ccccc2)cc2[nH]c3ccccc3c2n1-c1ccccc1,-1,14
Cc1cc(Br)cc(C)c1OCCCN(C)C,-3,3
CC(C)(C)C1CCc2onc(C(=O)Nc3cc(Cl)ccc3O)c2C1 (centres undefined),-5,61*
CC1=NN(c2ccccc2)C(=O)/C1=C/c1ccc(N)cc1,-5,57*
O=C(c1ccc(Cl)c(Cl)c1)N1CCC(=O)N([C@H](COCc2ccccc2)Cc2ccccc2)CC1,-4,100*
CC(C)c1ccccc1NC(=O)Cc1ccc(F)cc1,-10,-8
Cc1nn(C)cc1CN(C)C(=O)c1cccnc1N1CCNC(c2ccccc2)C1 (centres undefined),-4,-6
COc1ccc(C(=O)N/C(=C/c2ccc3c(c2)OCO3)C(=O)N2CCOCC2)cc1,-1,0
CC1CCN(Cc2cc([N+](=O)[O-])c(O)c3ncccc23)CC1,-89,100*

# Compound activity from PubChem.
